We go through 46 sequences from PMC13541613, “GHT-SELEX demonstrates unexpectedly high intrinsic sequence specificity and complex DNA binding of many human transcription factors”.

Common to all, as to test: HT-SELEX; 20 mM HEPES pH 7, 140 mM KCl, 5 mM NaCl, 1 mM K2HPO4, 2 mM MgSO4, 100 uM EGTA, ZnSO4, 0.1% Tween20; room temperature, 1 h; high values mean tight binding
Conditions in all cases: protein: ivt; tags: eGFP (N-terminal); dsDNA, one strand shown

For one assay, the target named is ZNF721 full-length (Homo sapiens, UniProt Q8TF20-2 1-923). The essentials: (§1)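 In HEPES/KCl low-stringency buffer with Tween20, a bead-immobilised tagged transcription factor (full-length or DNA-binding-domain fragment, from HEK293 lysate or cell-free extract) was incubated with a randomized 40-base DNA library for 1 h at room temperature. DNA retained after washing was heat-eluted, amplified by PCR over successive cycles and Illumina-sequenced, giving ~3 million 60 bp reads per sample. The reported binding signal, a relative k-mer count in those selected reads, rises with tighter binding.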
Chain of ZNF721 full-length (Q8TF20 other isoform, or with tags, fused parts or gaps): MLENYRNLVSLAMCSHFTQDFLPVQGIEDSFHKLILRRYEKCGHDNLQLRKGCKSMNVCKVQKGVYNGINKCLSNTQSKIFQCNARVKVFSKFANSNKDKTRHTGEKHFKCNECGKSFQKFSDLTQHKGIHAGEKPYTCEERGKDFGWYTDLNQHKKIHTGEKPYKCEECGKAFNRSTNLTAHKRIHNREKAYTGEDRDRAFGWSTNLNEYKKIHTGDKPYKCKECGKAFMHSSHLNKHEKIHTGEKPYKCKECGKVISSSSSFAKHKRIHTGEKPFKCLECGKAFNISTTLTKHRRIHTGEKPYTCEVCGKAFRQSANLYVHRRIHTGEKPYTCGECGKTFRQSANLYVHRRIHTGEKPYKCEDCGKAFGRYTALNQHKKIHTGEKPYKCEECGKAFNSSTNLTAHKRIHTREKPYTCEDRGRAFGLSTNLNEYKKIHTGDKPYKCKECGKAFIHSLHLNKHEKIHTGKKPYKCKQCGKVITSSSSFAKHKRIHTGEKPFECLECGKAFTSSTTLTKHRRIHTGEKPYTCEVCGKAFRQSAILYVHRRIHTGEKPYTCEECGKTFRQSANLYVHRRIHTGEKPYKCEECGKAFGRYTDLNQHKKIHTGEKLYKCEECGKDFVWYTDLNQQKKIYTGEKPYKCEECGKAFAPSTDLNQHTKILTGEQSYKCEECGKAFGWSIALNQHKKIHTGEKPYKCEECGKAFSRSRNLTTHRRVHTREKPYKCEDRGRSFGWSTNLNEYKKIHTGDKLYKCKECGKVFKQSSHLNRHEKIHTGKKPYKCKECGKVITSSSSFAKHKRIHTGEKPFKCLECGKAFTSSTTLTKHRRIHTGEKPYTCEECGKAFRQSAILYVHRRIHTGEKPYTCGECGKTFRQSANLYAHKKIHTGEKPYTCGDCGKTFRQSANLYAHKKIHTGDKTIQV

A further assay deals with ZNF721 DBD1 (Homo sapiens, UniProt Q8TF20-2 29-461). The essentials:
as §1

Another assay has as its target ZNF721 DBD2 (Homo sapiens, UniProt Q8TF20-2 395-923). The procedure, abridged:
as §1

Chain of ZNF721 DBD2 (Q8TF20 383-911): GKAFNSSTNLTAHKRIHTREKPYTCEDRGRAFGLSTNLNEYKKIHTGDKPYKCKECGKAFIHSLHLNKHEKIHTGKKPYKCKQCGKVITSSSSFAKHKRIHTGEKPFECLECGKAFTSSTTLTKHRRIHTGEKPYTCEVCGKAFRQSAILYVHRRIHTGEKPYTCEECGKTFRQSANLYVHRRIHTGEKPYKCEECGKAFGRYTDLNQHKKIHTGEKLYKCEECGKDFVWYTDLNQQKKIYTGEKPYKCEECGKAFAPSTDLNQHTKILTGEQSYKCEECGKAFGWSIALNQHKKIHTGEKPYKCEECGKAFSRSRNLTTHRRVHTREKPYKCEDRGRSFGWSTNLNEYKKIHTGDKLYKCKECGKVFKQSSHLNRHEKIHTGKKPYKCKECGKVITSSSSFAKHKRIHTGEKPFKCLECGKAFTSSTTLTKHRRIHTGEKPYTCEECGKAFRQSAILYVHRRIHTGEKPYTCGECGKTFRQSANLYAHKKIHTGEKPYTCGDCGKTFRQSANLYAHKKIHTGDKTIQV
Chain of ZNF721 DBD1 (Q8TF20 17-449): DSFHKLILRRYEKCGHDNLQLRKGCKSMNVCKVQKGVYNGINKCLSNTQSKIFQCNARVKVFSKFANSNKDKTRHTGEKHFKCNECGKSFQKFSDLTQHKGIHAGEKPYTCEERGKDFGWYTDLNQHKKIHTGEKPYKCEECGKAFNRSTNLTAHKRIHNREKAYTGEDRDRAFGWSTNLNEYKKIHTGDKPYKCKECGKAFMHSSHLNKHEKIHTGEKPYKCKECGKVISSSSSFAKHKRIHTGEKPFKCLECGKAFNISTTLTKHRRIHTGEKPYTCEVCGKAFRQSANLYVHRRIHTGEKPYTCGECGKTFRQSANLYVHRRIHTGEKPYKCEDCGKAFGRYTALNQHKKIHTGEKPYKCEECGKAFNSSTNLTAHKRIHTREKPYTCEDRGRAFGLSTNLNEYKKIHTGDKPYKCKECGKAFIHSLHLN

Take CCACCCAGCC: the binding signal worked out at 0.102 relative 10-mer count with ZNF721 full-length, 0.00294 relative 10-mer count in the assay with ZNF721 DBD1 and 0.00264 relative 10-mer count with ZNF721 DBD2.
As for CCACCGCCCC, the binding signal with ZNF721 full-length is 0.256 relative 10-mer count; in the assay with ZNF721 DBD1, 0.0117 relative 10-mer count; in the assay with ZNF721 DBD2 it was 0.00455 relative 10-mer count.
The corresponding values for AAAAAGCGTC are 0.108 relative 10-mer count, 0.0239 relative 10-mer count and 0.0102 relative 10-mer count.
The corresponding values for AAAAAAAGAA are 0.104 relative 10-mer count, 0.00867 relative 10-mer count and 0.0321 relative 10-mer count.
In the same order, the values of CAAAACAGCA are 0.21 relative 10-mer count, 0.00119 relative 10-mer count and 0.205 relative 10-mer count.
For CCCCTCCACC, the binding signal was 0.274 relative 10-mer count with ZNF721 full-length, 0.0117 relative 10-mer count with ZNF721 DBD1 and 0.00851 relative 10-mer count with ZNF721 DBD2.
As to AAGCATACCC, the binding signal is 0.253 relative 10-mer count with ZNF721 full-length, 0.076 relative 10-mer count in the assay with ZNF721 DBD1 and 0.0243 relative 10-mer count with ZNF721 DBD2.
The corresponding values for CCACCCCGAC are 0.136 relative 10-mer count, 0.00404 relative 10-mer count and 0.0024 relative 10-mer count.
The corresponding values for CCTCCCACCC are 0.255 relative 10-mer count, 0.0139 relative 10-mer count and 0.00599 relative 10-mer count.
In the same order, the values of ACCCACCCTC are 0.132 relative 10-mer count, 0.00541 relative 10-mer count and 0.00647 relative 10-mer count.
For CGCCCCACCC, the values for the binding signal in the assay with ZNF721 full-length, with ZNF721 DBD1 and in the assay with ZNF721 DBD2 were 0.236 relative 10-mer count, 0.00844 relative 10-mer count and 0.00312 relative 10-mer count, respectively.
In the same order, the values of ACAAAAAAAG are 0.12 relative 10-mer count, 0.0121 relative 10-mer count and 0.0533 relative 10-mer count.
The corresponding values for AAAGCAGTAC are 0.156 relative 10-mer count, 0.0228 relative 10-mer count and 0.0905 relative 10-mer count.
As for CCGACCCCCC, the binding signal came to 0.153 relative 10-mer count in the assay with ZNF721 full-length, 0.00541 relative 10-mer count with ZNF721 DBD1 and 0.00108 relative 10-mer count with ZNF721 DBD2.
Regarding CTCCCCTCCC, the binding signal came out at 0.135 relative 10-mer count in the assay with ZNF721 full-length, 0.00693 relative 10-mer count with ZNF721 DBD1 and 0.00455 relative 10-mer count with ZNF721 DBD2.
With GCCTCCCCCC, the values for the binding signal with ZNF721 full-length, with ZNF721 DBD1 and with ZNF721 DBD2 were 0.115 relative 10-mer count, 0.00518 relative 10-mer count and 0.00791 relative 10-mer count, respectively.
In the case of GGTGGGGGGA, the binding signal with ZNF721 full-length amounted to 0.186 relative 10-mer count; in the assay with ZNF721 DBD1 it was 0.00904 relative 10-mer count; with ZNF721 DBD2, 0.00407 relative 10-mer count.
With GCCACCCCAC, the binding signal with ZNF721 full-length turned out to be 0.129 relative 10-mer count; with ZNF721 DBD1, 0.00472 relative 10-mer count; in the assay with ZNF721 DBD2, 0.00491 relative 10-mer count.
In the same order, the values of CACCCACCTC are 0.109 relative 10-mer count, 0.00518 relative 10-mer count and 0.00312 relative 10-mer count.
In the same order, the values of ACCCCCAACC are 0.12 relative 10-mer count, 0.00468 relative 10-mer count and 0.00479 relative 10-mer count.
In the same order, the values of CACCACCCGC are 0.111 relative 10-mer count, 0.00454 relative 10-mer count and 0.00527 relative 10-mer count.
For CCCCCTCCCG, the binding signal with ZNF721 full-length was determined as 0.114 relative 10-mer count; in the assay with ZNF721 DBD1 it was 0.00573 relative 10-mer count; in the assay with ZNF721 DBD2, 0.00336 relative 10-mer count.
In the same order, the values of CCCCGCCCTC are 0.146 relative 10-mer count, 0.00601 relative 10-mer count and 0.00216 relative 10-mer count.
The corresponding values for CCCACCCAAC are 0.172 relative 10-mer count, 0.00679 relative 10-mer count and 0.0113 relative 10-mer count.
The corresponding values for CCCTACCACC are 0.104 relative 10-mer count, 0.00578 relative 10-mer count and 0.0144 relative 10-mer count.
In the case of AAAAAAAACA, the binding signal with ZNF721 full-length is 0.37 relative 10-mer count; with ZNF721 DBD1, 0.00592 relative 10-mer count; in the assay with ZNF721 DBD2 it was 0.252 relative 10-mer count.
The corresponding values for AGGGGGGCGG are 0.108 relative 10-mer count, 0.00417 relative 10-mer count and 0.0012 relative 10-mer count.
Turning to CCTCCACCCA, the binding signal with ZNF721 full-length turned out to be 0.111 relative 10-mer count; with ZNF721 DBD1, 0.00505 relative 10-mer count; with ZNF721 DBD2, 0.00527 relative 10-mer count.
In the same order, the values of CACCCCACAC are 0.138 relative 10-mer count, 0.0055 relative 10-mer count and 0.00875 relative 10-mer count.
Take CCCCCTCCCC: the binding signal came to 0.331 relative 10-mer count with ZNF721 full-length, 0.0149 relative 10-mer count with ZNF721 DBD1 and 0.00455 relative 10-mer count with ZNF721 DBD2.
For the sequence CACCCCCACA, the binding signal with ZNF721 full-length amounted to 0.116 relative 10-mer count; with ZNF721 DBD1, 0.00482 relative 10-mer count; with ZNF721 DBD2, 0.00779 relative 10-mer count.
ACCCACCTCC: the binding signal came out at 0.125 relative 10-mer count in the assay with ZNF721 full-length, 0.00505 relative 10-mer count with ZNF721 DBD1 and 0.00527 relative 10-mer count with ZNF721 DBD2.
In the same order, the values of CCACCATCCC are 0.162 relative 10-mer count, 0.0055 relative 10-mer count and 0.00443 relative 10-mer count.
The corresponding values for CACCCCCTCC are 0.159 relative 10-mer count, 0.00899 relative 10-mer count and 0.00719 relative 10-mer count.
Turning to ACAGCGTTAC, the binding signal came out at 0.102 relative 10-mer count in the assay with ZNF721 full-length, 0.00105 relative 10-mer count with ZNF721 DBD1 and 0.207 relative 10-mer count with ZNF721 DBD2.
The corresponding values for ACGCTTCATA are 0.122 relative 10-mer count, 0.2 relative 10-mer count and 0.00108 relative 10-mer count.
For the sequence CAAAAAAAAG, the binding signal with ZNF721 full-length came to 0.269 relative 10-mer count; with ZNF721 DBD1, 0.0321 relative 10-mer count; in the assay with ZNF721 DBD2, 0.108 relative 10-mer count.
In the same order, the values of AAAAGCTATC are 0.233 relative 10-mer count, 0.129 relative 10-mer count and 0.00168 relative 10-mer count.
Consider CCCCAGCCCC, for which the binding signal was 0.202 relative 10-mer count in the assay with ZNF721 full-length, 0.0083 relative 10-mer count with ZNF721 DBD1 and 0.0018 relative 10-mer count in the assay with ZNF721 DBD2.
Take CCGAAAAAAG: the binding signal with ZNF721 full-length is 0.106 relative 10-mer count; with ZNF721 DBD1, 0.016 relative 10-mer count; with ZNF721 DBD2, 0.0415 relative 10-mer count.
As to GGTGGTGGGA, the binding signal in the assay with ZNF721 full-length stood at 0.157 relative 10-mer count; with ZNF721 DBD1 it was 0.00784 relative 10-mer count; with ZNF721 DBD2 it was 0.00455 relative 10-mer count.
Consider CCCCGCCCCA, for which the binding signal in the assay with ZNF721 full-length was found to be 0.196 relative 10-mer count; with ZNF721 DBD1 it was 0.0067 relative 10-mer count; in the assay with ZNF721 DBD2 it was 0.00228 relative 10-mer count.
As to CCCAACCACC, the binding signal was determined as 0.17 relative 10-mer count in the assay with ZNF721 full-length, 0.00752 relative 10-mer count with ZNF721 DBD1 and 0.00539 relative 10-mer count in the assay with ZNF721 DBD2.
In the same order, the values of CCCCACACCC are 0.274 relative 10-mer count, 0.01 relative 10-mer count and 0.00443 relative 10-mer count.
In the same order, the values of CCACCTCCCA are 0.127 relative 10-mer count, 0.0061 relative 10-mer count and 0.00384 relative 10-mer count.
The corresponding values for AGCCCCACCC are 0.106 relative 10-mer count, 0.00312 relative 10-mer count and 0.00959 relative 10-mer count.
